nsP2pro primary – inhibitors of chikungunya virus nsP2 protease; Potency, µM (titrated, usually from 24.9 µM), inactives show at the highest dose activity change, negative = inhibition, usual class: inhibitors; AID 1964107; FRET peptide cleavage, nsP2pro, fluorescence 1 h; Q8JUX6; hit rate 1.1% among 31,000; note: nearly all actives have a fitted effect of over 60% in size
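Purified recombinant nsP2pro (150 nM final) in 10 mM Tris-HCl pH 8.0 with 0.01% Tween 20 was preincubated 15 min at room temperature with compound (7 concentrations, up to 25 uM). FRET peptide 2 substrate (2.5 uM final) was then added; fluorescence was read after 1 h.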
nsP2 cell sec – cell-based CHIKV nsP2 protease inhibition, secondary; cell-based CHIKV nsP2 protease reporter assay; AID 1964100; hit rate 10% among 450; shares compounds with nsP2pro primary; Potency, µM (titrated, usually from 51.1 µM), for inactives: top-dose activity change, negative = inhibition, most hits filed as inhibitors; note: nearly all actives have a fitted effect of over 70% in size
Target sequence (Q8JUX6 220-798 limits assumed): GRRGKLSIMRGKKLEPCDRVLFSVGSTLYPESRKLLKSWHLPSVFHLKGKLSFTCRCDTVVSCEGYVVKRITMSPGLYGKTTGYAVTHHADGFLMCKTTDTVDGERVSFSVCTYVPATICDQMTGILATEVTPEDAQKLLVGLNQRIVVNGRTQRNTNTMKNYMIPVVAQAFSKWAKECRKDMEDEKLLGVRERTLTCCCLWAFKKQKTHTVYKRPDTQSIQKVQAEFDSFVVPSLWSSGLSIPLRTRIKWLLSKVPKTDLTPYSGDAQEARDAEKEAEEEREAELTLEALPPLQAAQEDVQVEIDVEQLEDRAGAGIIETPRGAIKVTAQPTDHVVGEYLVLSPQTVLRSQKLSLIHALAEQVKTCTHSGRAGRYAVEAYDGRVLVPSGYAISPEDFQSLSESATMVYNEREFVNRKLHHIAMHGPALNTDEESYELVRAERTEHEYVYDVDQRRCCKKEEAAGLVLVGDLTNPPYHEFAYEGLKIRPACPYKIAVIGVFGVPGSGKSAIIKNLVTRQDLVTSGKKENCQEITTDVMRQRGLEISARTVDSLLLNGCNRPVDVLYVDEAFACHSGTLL
NSP2 full ctr – inhibits full-length CHIKV NSP2 enzyme; Full-length CHIKV NSP2 protease enzymatic counterscreen; shares compounds with nsP2pro primary; Potency, µM (highest dose often 50.7 µM), for the others: at the highest dose activity change, negative = inhibition, most hits filed as inhibitors; hit rate 39% among 410; note: nearly all actives have a fitted effect of over 65% in size
Furin counterscr – selectivity counter-screen for CHIKV nsP2 protease inhibitors: human furin. Potency, µM (highest dose often 50.6 µM), inactives show at the highest dose activity change, negative = inhibition, actives largely listed as inhibitors. Recombinant human furin enzymatic counterscreen, fluorogenic substrate. shares compounds with nsP2pro primary. hit rate 6% among 410
NS23 peptide cs – selectivity test for CHIKV nsP2 protease inhibitors: endogenous NS2/3 peptide. hit rate 34% among 410. Potency, µM (highest dose often 51 µM), inactives show top-dose activity change, negative = inhibition, usual class: inhibitors. shares compounds with nsP2pro primary. Purified CHIKV nsP2 protease, endogenous NS2/3 peptide cleavage; note: nearly all actives have a fitted effect of over 55% in size
Papain counter – inhibits papain in a CHIKV nsP2 protease selectivity counterscreen. purified papain protease activity, enzymatic inhibition. AID 1964104. shares compounds with nsP2pro primary. Potency, µM (series often up to 51 µM), for the others: at the highest dose activity change, negative = inhibition, usual class: inhibitors. hit rate 5% among 410
nsP2pro confirm – CHIKV nsP2 protease inhibition, confirmatory qHTS; CHIKV nsP2 protease enzymatic activity, qHTS; Potency, µM (highest dose often 25.5 µM), without a hit: at the highest dose activity change, negative = inhibition, usual class: inhibitors; shares compounds with nsP2pro primary; hit rate 43% among 410; note: nearly all actives have a fitted effect of over 75% in size
HCV NS3 counter – HCV NS3/4A protease inhibition, counterscreen; hit rate 20% among 410; AID 1964106; shares compounds with nsP2pro primary; HCV NS3/4A protease biochemical counterscreen; Potency, µM (top dose mostly 50.9 µM), usual class: inhibitors; note: nearly all actives have a fitted effect of over 55% in size
An asterisk follows results filed as active; i = inactive; ? = inconclusive; [ ] = remark or other dose. The sample as a whole holds a higher share of hits than the screen did. Calls come from the whole dose curve. % is set by controls: 0 for no effect and ±100 for the full control effect; potency is the fitted concentration of half-maximal effect.

SMILES | nsP2pro primary | others
COc1ccccc1OC1(C(=O)O)CCN(c2ncnc(C)c2C)CC1 | 0.3%
Cc1nc2c(C#N)c[nH]n2c(=O)c1C(C)C | 4.5%
CCOC(=O)c1cccc(CNc2ccc(N(C)C(=O)Nc3ccccc3)cc2)c1 | ? | nsP2 cell sec=?;NSP2 full ctr=-12.9%;Furin counterscr=-11.3%;NS23 peptide cs=-7.5%;Papain counter=?;nsP2pro confirm=-3.2%;HCV NS3 counter=i
CCOC(=O)c1ccccc1C(=O)OCC | 3.8%
Cc1cc(C)nc(NC(=S)N2CCN(c3ccc(NS(C)(=O)=O)nn3)CC2)c1 | -8.3%
COc1ccc(CNc2nc(-c3ccco3)nn2C(=O)c2ccccc2Cl)cc1 | -22.0%
COc1ccc(/C=C/C(=O)O[C@H]2[C@@H]3C=CO[C@@H](O[C@@H]4O[C@H](CO)[C@@H](O)[C@H](O)[C@H]4O)[C@@H]3[C@@]3(CO)O[C@@H]23)cc1O | 42.4%[10 µM]
CC1OC(OC2C(O)C(OC3CCC4(C)C(CCC5(C)C4CC=C4C6CC(C)(COC7OC(CO)C(O)C(O)C7O)CC(O)C6(C)CCC45C)C3(C)C)OC(C(=O)O)C2O)C(O)C(O)C1OC1OCC(O)C(O)C1O (stereo not drawn) | 18.5%[5.1 µM]
COc1cc(O)c(C(CC(=O)N2CCC[C@@H](C)C2)c2ccc3c(c2)OCO3)c(OC)c1 (stereo partly drawn) | 0.7%[39.2 µM]
O=C(CNC(=O)c1ccccc1)N[C@@H](C(=O)Nc1cc(C(F)(F)F)ccc1Cl)c1ccccc1 | -5.5%
Cc1ccc(N[S+](=O)([O-])c2cc3c(cc2NC2CC2)NC(=O)CC3)cc1C | 0.8%
CCOc1cc(CNc2ccc(O)cc2)ccc1OCc1ccc(Cl)cc1 | 10µM* | nsP2 cell sec=13µM*;NSP2 full ctr=18.3µM*;Furin counterscr=-21.7%;NS23 peptide cs=?;Papain counter=-24.2%;nsP2pro confirm=-2.1%;HCV NS3 counter=?
CC(=O)OC1C(O)CC(O[C@@H]2O[C@H](CO)[C@@H](O)[C@H](O)[C@H]2O)C2CCC3C(=O)OC(c4ccoc4)CC3(C)C21 (stereo partly drawn) | ? | nsP2 cell sec=4.0%[17.6 µM];NSP2 full ctr=5.2%[17.3 µM];Furin counterscr=8.8%[17.3 µM];NS23 peptide cs=-2.3%[17.2 µM];Papain counter=-5.2%[17.2 µM];nsP2pro confirm=-18.7%[8.62 µM];HCV NS3 counter=i
Cc1noc(-c2ccc(-c3noc(-c4ccc([N+](=O)[O-])c(C)c4)n3)cc2)n1 | -14.2%
Clc1ncoc1-c1c[nH]c2ccccc12 | ? | nsP2 cell sec=-13.3%;NSP2 full ctr=-18.5%;Furin counterscr=-1.9%;NS23 peptide cs=-26.1%;Papain counter=-13.1%;nsP2pro confirm=-22.3%;HCV NS3 counter=i
COCC1CN(C)CC12CCN(Cc1cccnc1)CC2 (stereo not drawn) | 4.2%
COc1cccc(S(=O)(=O)N2CC3(Cc4ccccc4C(=O)N3)C2)c1 | -4.4%
Cn1ccnc1CN1C[C@@H](F)[C@@H](OCc2nc3ccccc3[nH]2)C1 | i
O=C(CCc1cc(=O)[nH]o1)N[C@H](C1CCNCC1)C1CC(O)C1 (stereo partly drawn) | 10.2%
Cc1noc(C)c1-c1ccc2c(n1)CN(Cc1nc3ccccc3s1)C(=O)CO2 | i
Cc1ccc(Cl)cc1NC(=O)c1nc[nH]c1C(=O)Nc1nc2ccccc2[nH]1 | 452.3%
O=S(=O)(c1ccccc1)n1nc(-c2ccccc2)nc1NCc1ccc(Cl)cc1 | -10.3%
CC(=O)OCC1=C(C(=O)O)N2C(=O)[C@@H](NC(=O)[C@H](N)c3ccccc3)[C@H]2SC1 | -18.6%
CN1CCCn2nc(C(=O)N(C)Cc3nc4ccc(Cl)cc4[nH]3)cc2C1 | i
CCN(CC)C(=O)[C@@H]1CCC[C@@H](NC(=O)c2cnccn2)CN(C)C(=O)C1 | -8.3%[39.2 µM]
SMILES | nsP2pro primary | others
Cc1ccc(-c2ccc(=O)n(C(C)C)n2)cc1 | 1.7%
CCc1nnc(-c2cnn(C)c2N)n1CCCn1ccnc1 | i
FC(F)(F)c1cccc(N2CCN(C(=S)Nc3cc(C(F)(F)F)ccn3)CC2)c1 | -5.6%
O=C(Nc1ccccn1)c1sc2ccccc2c1Cl | -3.5%
COc1ccc2c3ccnc4ccc(=O)n(c2c1)c43 | 8.0%
CC1(C)CC(=O)N(CCCCN2CCN(c3ncccn3)CC2)C(=O)C1 | -6.1%
O=C(NCCN1CCCCC1)C1CN(S(=O)(=O)c2cccnc2)CC12CCCCC2 (stereo not drawn) | -4.7%
CCNC(=O)N[C@H]1[C@H](O)[C@@H](N2CCN(c3ccccc3OC)CC2)[C@@H]2OC[C@H]1O2 | -14.3%[39.2 µM]
Oc1ccc(NCc2ccccc2OCc2ccc(Cl)cc2)cc1 | 2.39µM* | nsP2 cell sec=11.6µM*;NSP2 full ctr=13µM*;Furin counterscr=-12.4%;NS23 peptide cs=?;Papain counter=-11.6%;nsP2pro confirm=?;HCV NS3 counter=13µM*
CC1=C(C(=O)O)N2C(=O)[C@@H](NC(=O)[C@H](N)c3ccc(O)cc3)[C@H]2SC1 | -22.9%
CC(C)(C)c1ccnc(N[C@H]2CO[C@H]3[C@@H]2OC[C@@H]3NC(=O)c2ccco2)n1 | -8.2%[39.2 µM]
CCN(CC)C(=O)c1ccc(C2=CC3(CCNCC3)Oc3cccc(O)c32)cc1 | -12.8%
CN1C(=O)[C@@H](Cc2c[nH]c3ccccc23)N=C(c2ccccc2F)c2ccccc21 | -4.8%
C[N+](C)(C)CC(O)CC(=O)O (stereo not drawn) | -5.4%
COc1cccc(C(=O)N2CCC(C(NC(=O)CC(C)C)C(=O)NCC(C)C)CC2)c1 (stereo not drawn) | 4.3%
C(=C/c1cccs1)/c1ccncc1 | -5.8%
Oc1c(C(c2ccc(Cl)cc2Cl)N2CCOCC2)sc2nc(-c3ccco3)nn12 (stereo not drawn) | -20.4%
COc1ccc2nc(-c3cccc(NC(C)=O)c3)sc2c1 | i
COCCn1c(C)cc(O)c(C(c2ccccc2OC)N2CCN(c3ccccc3)CC2)c1=O (stereo not drawn) | ? | nsP2 cell sec=2.6%
CC(C)/C=C1\NC(=O)C(C(C)C)n2c1nc1c(c2=O)C=CC=CO1 (stereo not drawn) | -21.7%
COc1ccccc1C(c1c(O)cc(C)n(Cc2ccco2)c1=O)N1CCCCC1 (stereo not drawn) | -21.1%
CC(C)C(=O)N1Cc2ccccc2NC(=O)C12CCNC2 (stereo not drawn) | -7.8%[39.2 µM]

Screening data deposited in PubChem BioAssay by National Center for Advancing Translational Sciences (NCATS).
